Screens deposited in PubChem by National Center for Advancing Translational Sciences (NCATS).
IL1B secr inh = blocks inflammasome-driven IL-1 beta release | 360,000 tested, 4.7% active | THP-1 LPS/ATP IL-1B secretion, AlphaLISA, 16 h; stronger effect = lower value | AID 743279 | activity change, % at 57.5 µM; in the data active = activity change below about -50%; inconclusive = mostly about -30% to -49%
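THP-1 cells pretreated 1 hr with compounds (up to 57.5 uM final), then stimulated with LPS (250 ng/mL final) plus ATP (1.25 mM final); secreted IL-1B measured by AlphaLISA after 16 hr, decreased signal indicating inhibition.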
TDP1 inh = inhibitors of human tyrosyl-DNA phosphodiesterase TDP1. Potency, µM (titrated, usually from 130 µM), hits mostly inhibitors. Q9NUW8. AID 485290. recombinant TDP1, AlphaScreen DNA substrate cleavage. 350,000 tested, 0.28% active; note: nearly all actives have a fitted effect of over 40% in size
Target sequence (Q9NUW8 whole entry, looked up): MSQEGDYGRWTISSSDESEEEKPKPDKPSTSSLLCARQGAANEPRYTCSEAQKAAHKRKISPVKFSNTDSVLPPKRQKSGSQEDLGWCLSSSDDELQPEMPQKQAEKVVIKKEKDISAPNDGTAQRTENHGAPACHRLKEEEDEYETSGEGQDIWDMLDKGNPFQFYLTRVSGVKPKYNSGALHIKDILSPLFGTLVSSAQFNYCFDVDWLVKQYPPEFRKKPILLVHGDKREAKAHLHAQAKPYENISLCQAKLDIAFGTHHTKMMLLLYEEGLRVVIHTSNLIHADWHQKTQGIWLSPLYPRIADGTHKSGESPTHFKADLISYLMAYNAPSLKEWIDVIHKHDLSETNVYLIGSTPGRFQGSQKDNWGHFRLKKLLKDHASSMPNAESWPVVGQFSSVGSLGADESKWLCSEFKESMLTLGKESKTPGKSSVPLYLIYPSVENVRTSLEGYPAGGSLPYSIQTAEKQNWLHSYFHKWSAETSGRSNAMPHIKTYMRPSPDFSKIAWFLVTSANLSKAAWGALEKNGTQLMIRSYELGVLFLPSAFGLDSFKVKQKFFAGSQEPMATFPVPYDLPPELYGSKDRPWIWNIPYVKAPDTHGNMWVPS
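Tdp1 1 nM final; 15 min RT w/ cpd; substrate 15 nM, 5 min; beads 10 ug/ml, 10 min; AlphaScreen read. Neg ctrl: no enzyme.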
DT40 TDP1 no CPT = qHTS for Inhibitors of human tyrosyl-DNA phosphodiesterase 1 (TDP1): qHTS in cells in absence of CPT; DT40 Tdp1-/- hTDP1 cells, no CPT, ATP luminescence, 48 h; Potency, µM (series often up to 46.2 µM), usual class: inhibitors; 420,000 tested, 15% active; AID 686978, 2013; note: nearly all actives have a fitted effect of over 55% in size
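DT40 Tdp1-/-;hTDP1 cells, no CPT (DMSO vehicle only), 400 cells/well; compounds pin-transferred; ≥48 hr, 37 °C; CellTiter-Glo 30 min RT dark, luminescence read.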
TDP1 cell CPT = growth inhibition of DT40 Tdp1-/-;hTDP1 cells with camptothecin (screen for TDP1 inhibitors) | chicken DT40 Tdp1-/-;hTDP1 cells + 20 nM CPT, ATP luminescence, 48 h | Potency, µM (series often up to 46.2 µM), actives largely listed as inhibitors | 420,000 tested, 12% active; note: nearly all actives have a fitted effect of over 55% in size
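Cell growth measured by CellTiter-Glo luminescence after a minimum 48 h, 37 C compound exposure with 20 nM CPT in Tdp1-knockout DT40 cells stably expressing hTDP1, seeded 400/well; qHTS titration format.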
TGFb SMAD3 inh = inhibitors of TGF-b signaling; HepG2 CAGA-GFP TGF-b/SMAD3 reporter, GFP fluorescence, 18 h; TGF-beta stimulated, 500 pg/mL final; Potency, µM (series often up to 46.1 µM), most hits filed as inhibitors; 410,000 tested, 1.2% active; note: nearly all actives have a fitted effect of over 65% in size
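Cell-based qHTS in HEPG2 carrying a CAGA-GFP Smad reporter; compounds added before 500 pg/mL final TGF-beta, 18 h incubation at 37 degrees C, GFP fluorescence quantified per cell by imaging cytometry.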
HepG2 tox-1 = counter-screen for TGF-b inhibitors: cytotoxicity in HepG2 cells. HepG2 CAGA-GFP viability, ATP luminescence, 18 h. Potency, µM (doses to about 46.1 µM), most hits filed as cytotoxic. 410,000 tested, 0.76% active. AID 588856
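HepG2 CAGA-GFP cells (1000/well, DMEM with 1% FBS) received compound, then TGF-beta at 500 pg/mL final, and were incubated 18 hours at 37 degrees C. Viability was read by CellTiter-Glo luminescence. Media-only wells were set as complete cell-killing and DMSO as no toxicity.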
TGFb confirm = confirmation of TGF-b signaling inhibitors in HepG2 reporter cells; HepG2 CAGA-GFP TGF-b reporter, GFP fluorescence, 18 h; cells stimulated with TGF-beta, 500 pg/mL; AID 720534; 1,600 tested, 63% active; shares compounds with TGFb SMAD3 inh; Potency, µM (doses to about 46.1 µM), hits mostly inhibitors; note: nearly all actives have a fitted effect of over 65% in size
HepG2 tox-2 = toxic to HepG2 cells in TGF-b counterscreen; shares compounds with TGFb SMAD3 inh; HepG2 CAGA-GFP viability, ATP luminescence, 18 h; cells stimulated with TGF-beta, 500 pg/mL; Potency, µM (series often up to 46.1 µM), actives largely listed as inhibitors; 1,600 tested, 27% active; AID 720535; note: nearly all actives have a fitted effect of over 70% in size
CCL64 TGFb inh = orthogonal confirmation of TGF-b inhibitors in CCL64 cells; 1,600 tested, 41% active; shares compounds with TGFb SMAD3 inh; CCL64 CAGA-GFP reporter, TGF-b stimulated, GFP fluorescence, 18 h; Potency, µM (top dose mostly 46.1 µM), actives largely listed as inhibitors; note: nearly all actives have a fitted effect of over 65% in size
COP TGFb inh = validation of TGF-b inhibitors in HepG2 COP promoter reporter | HepG2 COP-GFP TGF-b reporter, GFP fluorescence, 18 h; cells stimulated by added recombinant TGF-beta | Potency, µM (doses to about 46.1 µM), usual class: inhibitors | shares compounds with TGFb SMAD3 inh | AID 720537 | 1,600 tested, 3% active; note: nearly all actives have a fitted effect of over 70% in size
A number is an active result; - = inactive; ? = inconclusive; . = no result shown; [ ] = another dose, or the depositor's remark. Sampled rows, rich in hits. Any-hit rate of the full collection: about 18%. Unless noted, calls come from the whole dose curve; as a rule, active = well fitted curve in the direction sought with a large enough effect; inconclusive = small, poorly fitted or top-dose-only effect, or another doubt; inactive = no such curve, though single readings can be large; an effect the other way counts as inactive or inconclusive.

SMILES	IL1B secr inh	TDP1 inh	DT40 TDP1 no CPT	TDP1 cell CPT	TGFb SMAD3 inh	HepG2 tox-1	TGFb confirm	HepG2 tox-2	CCL64 TGFb inh	COP TGFb inh
CN1CCCN(C(=O)[C@@H]2C[C@@H](Sc3nc4ccccc4[nH]3)CN2Cc2ccc(-c3ccccc3)cc2)CC1	.	.	?	-[9.04 µM]	.	.	.	.	.	.
ON=C1c2ccccc2-c2ccc(F)cc21	-	.	18µM	?	1.6µM	-	9.2µM	?	-	-
COc1ccccc1CNC(=O)c1cc(C)nc2ccccc12	-	.	?	-	-	-	.	.	.	.
CC1CC1C(=O)OCC(=O)Nc1cc(S(=O)(=O)N2CCCCC2)ccc1Cl (centres undefined)	-	-	-	-	-	-	.	.	.	.
CC[C@H](C)[C@H](NC(=O)[C@H](Cc1ccc(O)cc1)NC(=O)[C@H](Cc1cnc[nH]1)NC(=O)[C@H](CCCNC(=N)N)NC(=O)[C@H](CC(C)C)NC(=O)[C@H](C)NC(=O)[C@@H](N)CO)C(=O)N[C@@H](CC(N)=O)C(=O)N[C@@H](CC(C)C)C(=O)N[C@H](C(=O)N[C@H](C(=O)N[C@@H](CCCNC(=N)N)C(=O)N[C@@H](CCC(N)=O)C(=O)N[C@@H](CCCNC(=N)N)C(=O)N[C@@H](Cc1ccc(O)cc1)C(N)=O)[C@@H](C)O)[C@@H](C)CC	.	-	.	.	.	.	.	.	.	.
CC(NC(=O)CN(C)S(=O)(=O)c1cccc2nsnc12)c1ccccc1 (centres undefined)	-	-	-	-	-	-	.	.	.	.
Cc1onc(-c2ccccc2)c1C(=O)OCC(=O)N(C)c1ccccc1	-	-	-	-	-	-	.	.	.	.
Cc1cccc(CN2CCN(C3CN(C4CCCCC4)S(=O)(=O)C3)CC2)c1 (centres undefined)	-	.	?	?	?	-	.	.	.	.
CC(Oc1ccccc1)C(=O)Nc1ccc(C(=O)OCc2cc(=O)n3ccsc3n2)cc1 (centres undefined)	.	-	?	?	?	-	.	.	.	.
CCCCC(=O)NC(c1cccc([N+](=O)[O-])c1)c1ccc2cccnc2c1O (centres undefined)	-	.	2.91µM	3.66µM	?	-	10.3µM	7.31µM	?	-
CCOc1ccc(-c2cc(C(=O)OC)[nH]n2)cc1	-	-	-	-	-	-	.	.	.	.
COc1cccc(-c2nc(N3CCCCC3)c3ccccc3n2)c1O	?	.	20.6µM	25.9µM	11.2µM	-	18.4µM	?	?	-
CCOc1ccc(C(=O)CCC(=O)N(CC)CC(=O)NCc2ccc(Cl)cc2)cc1	-	-	?	-	?	-	.	.	.	.
COc1ccc(Cl)cc1NC(=O)CSc1nnc(Cc2ccc(C)cc2)c(=O)[nH]1	-	-[0.505 µM]	?	-	8.91µM	-	20.6µM	?	-	-
CNc1ccc(-c2cccc(C(=O)N3CCOCC3)c2)cn1	-	.	-	-	-	-	.	.	.	.
CC(C)C[C@@H](CN1CCC[C@@H]1CN1C(=S)NC[C@@H]1Cc1ccc(O)cc1)N1C[C@H](Cc2ccccc2)N(CCc2ccccc2)C1=S	-	.	?	?	15.8µM	-	?	-	?	-
O=C(CCC(=O)N1CCSc2ccccc21)NCc1cccc(Cl)c1	-	.	?	?	?	-	?	-	-	-
O=C(CCNc1ccc(Br)cc1)c1cccc([N+](=O)[O-])c1	-	-	18.4µM	14.6µM	12.6µM	-	18.4µM	-	-	-
